Several values for one entry are separate records, joined by “and”; a condition that tells them apart may be missing. Identical values can stand only once. About 83,000 compounds went through this panel and 20% of them were active in at least one assay; those are over-represented in the sample as a whole.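 In brief: 96-well plates, 48 h treatment, single concentration, percent growth endpoint.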 A number with no mark means an inactive call. Activity calls are given as the source filed them. How the source made its calls: active means growth percent below 10; inactive means the rest.
Legend:
Assay in all cases: NCI-60 one-dose screen, 48 h (100 = growth as untreated, 0 = no growth, -100 = all killed)
Details in all cases: 10 µM unless noted
[1] = system: NCI-H23 lung
[2] = system: NCI-H226 lung
[3] = system: NCI-H322M lung
[4] = system: HOP-62 NSCLC
[5] = system: NCI-H460 lung
[6] = system: HOP-92 NSCLC
[7] = system: NCI-H522 lung
[8] = system: A549/ATCC NSCLC
[9] = system: 786-0 renal
[10] = system: COLO 205 colon

SMILES | growth [1] | growth [2] | growth [3] | growth [4] | growth [5] | growth [6] | growth [7] | growth [8] | growth [9] | growth [10]
CC1=CC=C(NC(=O)/C=C/c2ccccc2)CC1Nc1nccc(-c2cccnc2)n1 (stereo not given) | 69% | 66% | 67.2% | 54.8% | 66.9% | 60.3% | 69% | 42.4% | 15.9% | 26.7%
Nc1nc2c(s1)CCc1cn(S(=O)(=O)c3ccccc3)cc1-2 | 94.5% and 104% | 82.9% | 93.7% and 114% | 91.5% and 112% | 95.1% and 101% | 63.3% | 82.4% and 92.9% | 78.5% and 101% | 92.7% and 104% | 106% and 108%
NS(=O)(=O)c1ccc(C(=O)N=Nc2c(O)[nH]c3c(F)cccc23)cc1 | 94.9% | 96.8% | 98.2% | 97.1% | 111% | 98.2% | 91.2% | 99.9% | 103% | 106%
COc1cc(F)c(/C=C/c2cc(/C=C/c3cc(OC)c(OC)cc3F)n(-c3cc(F)cc(F)c3)n2)cc1OC | -20.2% (active) | 98.1% | 15.2% | 85.8% | 47% | 80.9% | 47.1% | 44.1% | 88.3% | 115%
CCOC(=O)CC1CSC(c2cccc(Cl)c2)=N1 (stereo not given) | 94.6% | 113% | 93.3% | 111% | 108% | 119% | 101% | 95.3% | 84.8% | 120%
CC(C)(C)c1cc(C(C)(C)c2ccccc2)cc(Cc2cc(C(C)(C)c3ccccc3)cc(C(C)(C)C)c2O)c1O | 108% | 90.9% | 97.1% | 108% | 105% | 55.1% | 79.2% | 101% | 103% | 123%
COC1=CC(c2ccc[nH]2)=N/C1=C\c1[nH]c(C)c(C(=O)Oc2ccccc2)c1C | -32.9% (active) | -39.8% (active) | -13.1% (active) | -22.2% (active) | -31.2% (active) | -35.4% (active) | -64% (active) | -44.1% (active) | -44.1% (active) | -81.4% (active)
COc1ccc(Cl)cc1Nc1nc(C(F)(F)F)ccc1C(=O)N/N=C/c1ccc(N(C)C)cc1 | 95.4% | 105% | 80.8% | 73.6% | 143% | 85.4% | 105% | 97% | 76% | 92.2%
CCCCCO/N=C\c1c2c(O)c3c(O)c(C)c4c(c3c1O)C(=O)C(C)(O/C=C\C(OC)C(C)C(OC(C)=O)C(C)C(O)C(C)C(O)C(C)/C=C\C=C(\C)C(=O)N2)O4 (stereo not given) | 19.7% | 26.9% | 53.2% | 34.7% | 5.62% (active) | -5.96% (active) | 6.3% (active) | 20.9% | 31.6% | 2.86% (active)
CCCCC#Cc1c(/C=C(\CCCC)SCC)n(C)c(=O)[nH]c1=O | 94.1% | 93.2% | 97.7% | 94.8% | 93.8% | 82.8% | 79.7% | 83.1% | 98.5% | 108%
COc1cc(Nc2nc3ccccc3cc2C(=O)Nc2ccc(F)c(F)c2)cc(OC)c1OC | 9.57% (active) | 22.1% | 53% | 46% | 9.51% (active) | 1.01% (active) | 20.4% | 22.7% | 34.5% | 9.14% (active)
Oc1ccccc1C=Nc1ccc(N2CCN(c3ccccc3)CC2)cc1 | 93.4% | 110% | 98.2% | 74.7% | 111% | 99.5% | 95.7% | 92.1% | 94.1% | 93.7%
CCOC(=O)c1cnn(-c2ccc(S(N)(=O)=O)cc2)c1N | 95.5% | 92% | 99.8% | 95.9% | 104% | 105% | 96.2% | 103% | 95.6% | 140%
O=C1/C(=C/c2ccc(-c3ccccc3C(F)(F)F)o2)SC(=S)N1CCc1ccc(O)cc1 | 78.2% | 90.2% | 75.6% | 50.2% | 48.3% | 61% | -11% (active) | 45.7% | 65% | 48.1%
O=C(Nc1cc(C(F)(F)F)cc(C(F)(F)F)c1)c1cc(Cl)ccc1O | -25.2% (active) and -11.5% (active) | -27.9% (active) | -3.01% (active) and 1.1% (active) | -27.3% (active) and -3.41% (active) | 0.0882% (active) and 2.21% (active) | -19.6% (active) and -14.1% (active) | -45.5% (active) and -23% (active) | -7.9% (active) and 5.51% (active) | -41.1% (active) and -48.8% (active) | -83.1% (active) and -64.5% (active)
O=C(O)C1C2CCC1C(O)C2 (stereo not given) | 99.1% and 99.6% | 94.5% | 115% and 97.6% | 87.9% and 112% | 112% and 111% | 108% and 97.6% | 87.6% and 98.6% | 102% and 100% | 98.2% and 96.5% | 102% and 106%
CCNC(=O)Oc1ccc(/C(=C(/C)Cc2ccc(OC)cc2)c2ccc(OCCN(CC)CC)cc2)cc1 | 78.2% | 91.9% | 76.9% | 76.3% | 13.5% | 43.3% | 58.1% | 51.7% | 53.8% | -69.1% (active)
COc1ccc(/C=C(\C#N)c2cc3ccccc3[nH]2)cc1 | 33.2% | 88% | 49.9% | 33.2% | 12.7% | 44% | 6.84% (active) | 37.5% | 42.1% | 9.11% (active)
COc1cc(/C=C(/c2ccccc2)[N+](=O)[O-])c(OC)c2c1OCO2 | -34.7% (active) | 24.8% | 3.33% (active) | -19.6% (active) | -16.1% (active) | -49.2% (active) | -62.8% (active) | 5.75% (active) | -98% (active) | -53.1% (active)
Cn1cc2c(=O)nc3c(-c4nc5ccccc5[nH]4)n[nH]n3c2n1 | 78.6% | 96.4% | 91.8% | 73% | 81.9% | 83.6% | -44.5% (active) | 79.2% | 80.7% | 114%
Cc1ccc(-c2nc3nc(-c4ccc(Cl)cc4)nc(N4CCCNCC4)c3o2)cc1 | 96.4% | 111% | 17.4% | 97.6% | -81.6% (active) | 83.6% | 62.2% | -81.6% (active) | -82.9% (active) | -66.4% (active)
N=C(N)c1ccc(-c2ccc(-c3ccc(F)cc3)s2)nc1 | 81.8% | 72.1% | 66% | 80.5% | -13.2% (active) | 69.8% | 64% | 59.1% | 88.7% | -46.7% (active)
CCOc1ccc(C(=O)Cc2ccccc2)cc1 | 115% and 105% | 99.1% | 114% | 97.3% and 121% | 110% and 112% | 108% and 102% | 93.8% and 102% | 98.9% and 99.4% | 93.2% and 103% | 120% and 125%
COc1ccc(Oc2nc(Nc3ccc(N4CCOCC4)cc3)ncc2NC(=O)c2cccc(C(F)(F)F)c2)cc1 | 87.3% | 81.2% | 83.6% | 94.4% | 70.2% | 76.7% | 0.64% (active) | 66% | 87.8% | 84.8%
COc1cc(/C=C2/C=C(c3ccc(C(C)(C)C)cc3)N(CCc3ccc(S(N)(=O)=O)cc3)C2=O)cc(OC)c1OC | 62.3% | 62.7% | 81.2% | 77% | 35.6% | 23% | 49.8% | 38.2% | 29.7% | 34.3%
